According to PubChem BioAssay:
Active and inactive are the calls of the source. Unless noted, how the calls were made is not given here.

Experiments:
[1] = tested on: XIP peptide (Xip251-270) binding; test: small-molecule binders of XIP peptide, primary screen, biochemical, small-molecule microarray, fluorescence 635/667 nm, 0.1 µg/mL protein (AID 1182); details: fluorescent protein binding, 635 nm, higher = more signal, called active from +8 up or from −8 down
XIP peptide (Xip251-270) = test: small-molecule binders of XIP peptide, primary screen, biochemical, small-molecule microarray, fluorescence 635/667 nm, 0.5 µg/mL protein (AID 1183); details: small-molecule microarray binding, fluorescence 635 nm; higher = more signal
[2] = Plasmodium falciparum growth inhibition, primary screen, strain 3D7, DAPI fluorescence, 100 nL (AID 1184);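 further: parasites grown inside human red blood cells in medium with human serum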; details: P. falciparum 3D7 growth, 3 d, higher = more signal
[3] = target: Homeobox protein Hox-A13 (Mus musculus) (UniProt Q62424); test: inhibitors of HoxA13-DNA binding, primary screen, biochemical, fluorescence polarization, labeled oligonucleotide (AID 1185); details: 15 min, higher = more signal, called active from +8 up or from −8 down
[4] = inhibitors of hydroxyurea-induced Chk1 phosphorylation, primary screen, imaging, HeLa, phospho-Chk1 antibody, percent positive cells (AID 1186); details: hydroxyurea-induced phospho-Chk1 immunofluorescence imaging, higher = more signal
[5] = inhibitors of hydroxyurea-induced Chk1 phosphorylation, primary screen, imaging, HeLa, phospho-Chk1 nuclear intensity (AID 1187); details: hydroxyurea-induced phospho-Chk1 immunofluorescence imaging, higher = more signal

Chain of Homeobox protein Hox-A13 (Mus musculus) (Q62424 whole entry, looked up): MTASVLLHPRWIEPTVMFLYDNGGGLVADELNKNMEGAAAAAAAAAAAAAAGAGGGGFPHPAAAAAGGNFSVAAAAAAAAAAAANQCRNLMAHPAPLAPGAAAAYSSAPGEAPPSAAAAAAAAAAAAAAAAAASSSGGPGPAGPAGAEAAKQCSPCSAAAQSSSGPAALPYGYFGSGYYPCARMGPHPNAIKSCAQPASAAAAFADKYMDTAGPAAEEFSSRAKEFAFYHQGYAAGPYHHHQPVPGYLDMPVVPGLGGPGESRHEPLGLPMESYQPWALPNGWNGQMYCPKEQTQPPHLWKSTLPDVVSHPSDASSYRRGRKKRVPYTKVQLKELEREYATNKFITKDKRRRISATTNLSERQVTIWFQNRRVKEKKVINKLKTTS

Compound	composite z-score [1]	composite z-score (XIP peptide (Xip251-270))	z-score [2]	z-score [3]	z-score [4]	z-score [5]
[N-]=[N+]=Nc1ccccc1[C@@H]1OC(c2ccc(OCCCO)cc2)=N[C@]1(CCS(=O)(=O)c1ccccc1)C(=O)NCCN1CCOCC1	0.691 (inactive)	0.433	-2.67	-3.85 (inactive)	0.147 (inactive)	0.222 (inactive)
C=CCC(OC(C)=O)[C@@H]1[C@@H](N(Cc2ccc(-c3ccccc3)cc2)C(=O)c2cccc3ccccc23)c2cc(OCCCO)ccc2N1C(=O)Cc1ccc2ccccc2c1 (stereo not given in full)	-0.366 (inactive)	0.579	-0.171	-1.26 (inactive)	-0.8 (inactive)	-0.493 (inactive)
CC(C)N1CC=CC23O[C@@H]4C=CCCOC(=O)C4[C@H]2C(=O)N(CCO)[C@@H]3C1=O (stereo not given in full)	-0.3 (inactive)	0.172	-0.434	-4.46 (inactive)	-0.494 (inactive)	-0.578 (inactive)
O=C(N1CCCCC1)[C@@]1(Cc2ccccc2)COC(c2ccc(OCCCO)cc2)=N1	1.07 (inactive)	0.819	-1.77	-5.09 (inactive)	-0.542 (inactive)	-0.344 (inactive)
O=C1NC(=O)C2C1C=CC(C(O)c1c(F)cccc1Cl)N2Nc1ccccn1 (stereo not given)	0.49 (inactive)	0.833	-0.362	-2.19 (inactive)	0.578 (inactive)	0.135 (inactive)
COc1ccc(C(O)C2C=CC3C(=O)N(Cc4ccccc4)C(=O)C3N2n2cnnc2)c2ccccc12 (stereo not given)	1.09 (inactive)	0.537	-1.05	-1.49 (inactive)	-0.525 (inactive)	-0.966 (inactive)
NC(=O)N1C(=O)C2C(C1=O)C1C=C(CCCO)C2C(c2cccs2)N1Cc1cc2c(cc1Br)OCO2 (stereo not given)	0.0706 (inactive)	0.231	0.376	-5.04 (inactive)	0.164 (inactive)	0.509 (inactive)
C=CC[C@]1(C(=O)N(C)C)N=C(c2ccc(OCCCO)cc2)O[C@H]1c1ccccc1N=[N+]=[N-]	0.845 (inactive)	0.382	-1.8	-3.37 (inactive)	-0.22 (inactive)	-0.0961 (inactive)
Cc1ccc(S[C@]2(C(=O)NCC(C)C)CC(=O)N(Cc3ccccc3Cl)[C@@H]2c2ccc(CO)cc2I)cc1	2.28 (inactive)	0.157	-0.548	-2.97 (inactive)	-0.346 (inactive)	-0.237 (inactive)
CCOC(=CC(=O)OC)CC(O)c1cccc(Cl)c1 (stereo not given)	2.68 (inactive)	0.893	-0.368	-3.53 (inactive)	-0.119 (inactive)	0.219 (inactive)
CCCCN1CC=CC23O[C@@H]4C=CCOC(=O)[C@@H]4[C@H]2C(=O)N(CCCO)[C@@H]3C1=O (stereo not given in full)	0.769 (inactive)	-0.374	-1.81	-4.48 (inactive)	-0.247 (inactive)	-0.169 (inactive)
C[C@H]1C2=C3C(CC[C@H]4C(OCc5ccc(F)cc5C(F)(F)F)OC[C@](C)([C@@H]34)N(C(=O)OC(C)(C)C)C2)C2COC(=O)OCC21 (stereo not given in full)	0.172 (inactive)	0.551	-0.121	-3.49 (inactive)	0.671 (inactive)	0.439 (inactive)
COCCCNC(=O)[C@@H]1c2ccccc2C(=O)N(Cc2ccccc2C(F)(F)F)[C@H]1c1ccc(CO)cc1	0.348 (inactive)	-0.149	0.226	-1.82 (inactive)	-0.477 (inactive)	-0.593 (inactive)
O=C1NC(=O)C2C1C=CC(C(O)c1cc(C(F)(F)F)cc(C(F)(F)F)c1)N2Nc1ccc(Cl)cc1Cl (stereo not given)	1.75 (inactive)	0.154	0.0295	-5.48 (inactive)	1.15 (inactive)	1.26 (inactive)
CCOC(=O)C1=CC[C@@H](c2ccc([N+](=O)[O-])cc2)N(S(=O)(=O)c2ccc(C)cc2)[C@H]1c1ccccc1	0.353 (inactive)	0.552	-1.41	2.35 (inactive)	-0.137 (inactive)	-0.3 (inactive)
C=CC[C@@]12N=C(c3ccc(OCCCO)cc3)O[C@@H]1c1ccccc1N(CCS(=O)(=O)c1ccccc1)C2=O	2.13 (inactive)	0.767	-2.01	-2.38 (inactive)	-0.641 (inactive)	-0.295 (inactive)
[N-]=[N+]=Nc1ccccc1C[C@]1(C(=O)NCc2ccccc2)N=C(c2ccc(OCCCO)cc2)O[C@H]1c1ccccc1	0.222 (inactive)	0.813	-2.07	-0.801 (inactive)	0.0726 (inactive)	0.176 (inactive)
Cc1ccc(F)cc1S(=O)(=O)N[C@@H]1CCN(Cc2ccc(Oc3ccccc3)cc2)C1	0.401 (inactive)	-0.0723	-0.954	-5.64 (inactive)	0.659 (inactive)	0.735 (inactive)

Compound	composite z-score [1]	composite z-score (XIP peptide (Xip251-270))	z-score [2]	z-score [3]	z-score [4]	z-score [5]
COC(=O)[C@@]1(Cc2ccc(OC)cc2)[C@H]2c3cc(C(=O)N(C)C)n(Cc4nc5ccccc5[nH]4)c3C[C@H]2CN1C(=O)c1ccccc1	0.469 (inactive)	0.599	-1.17	-3.08 (inactive)	0.399 (inactive)	0.0842 (inactive)
O=C(O)[C@H](Cc1ccccc1)n1cc(-c2ccccn2)nn1	0.355 (inactive)	0.32	0.214	-0.876 (inactive)	0.721 (inactive)	0.662 (inactive)
Cc1ccc(S[C@]2(C(=O)NC(C)C)CC(=O)N(Cc3ccccc3C(F)(F)F)[C@@H]2c2ccc(CO)cc2I)cc1	0.136 (inactive)	0.582	-1.14	-1.9 (inactive)	0.0101 (inactive)	0.293 (inactive)
Cc1ccc(F)cc1S(=O)(=O)N[C@@H]1CCN(Cc2ccc(OC(C)C)cc2)C1	-0.46 (inactive)	-0.701	-0.85	-5.27 (inactive)	0.239 (inactive)	1.54 (inactive)
CO[C@H]1O[C@H](CO)[C@@H](OC(=O)c2ccc(Br)cc2)[C@@H]2OC(=O)[C@@H](Cc3ccc4ccccc4c3)C/C=C/C[C@H](Cc3ccc4ccccc4c3)C(=O)O[C@@H]12	1.08 (inactive)	0.266	-0.0936	-5.67 (inactive)	-0.555 (inactive)	-0.449 (inactive)
COC(=O)[C@H](Cc1ccccc1)N1CC(/C=C/C2CC2)=C[C@@H]1[C@@H](O)Cc1ccccc1	0.971 (inactive)	0.639	-0.547	-5.53 (inactive)	-0.613 (inactive)	-0.713 (inactive)
COC(=O)Cn1c(C(=O)N2CCCC2)cc2c1C[C@H]1CN(C(=O)c3ccccc3)[C@@](Cc3ccc(F)cc3)(C(=O)OC)[C@@H]21	0.243 (inactive)	0.513	0.554	-5.15 (inactive)	-1.49 (inactive)	-1.37 (inactive)
C=C(COC)/C(=C/C[C@@H](OC(=O)c1ccncc1)c1ccc(CO)o1)c1cnc2ccccc2c1	0.86 (inactive)	0.726	-0.58	-5.9 (inactive)	0.496 (inactive)	0.671 (inactive)
COc1ccc([Si](C)(C)[C@@H]2[C@@H](CCO)O[C@]3(C(=O)N(Cc4cccc(N5C(=O)c6ccccc6Oc6ccccc65)c4)c4ccccc43)[C@H]2C)cc1	0.872 (inactive)	0.41	-2.47	-1.49 (inactive)	-0.665 (inactive)	-0.278 (inactive)
CO[C@H]1O[C@H](CO)[C@@H](OC(=O)Nc2ccc(C(F)(F)F)cc2)[C@H](OC(=O)Nc2ccc3c(c2)OCO3)[C@H]1OC(=O)Nc1ccc2c(c1)OCO2	1.22 (inactive)	0.898	-1.76	-3.94 (inactive)	-0.318 (inactive)	-0.559 (inactive)
[N-]=[N+]=Nc1ccccc1C[C@@]1(C(=O)O)N=C(c2ccc(OCCCO)cc2)O[C@@H]1c1ccccc1	0.57 (inactive)	0.707	-0.188	-5.79 (inactive)	0.167 (inactive)	0.149 (inactive)
COCCCNC(=O)[C@]1(CCC(=O)OC(C)(C)C)N=C(c2ccc(OCCCO)cc2)O[C@@H]1c1ccccc1	0.538 (inactive)	0.817	0.83	-6.02 (inactive)	-0.289 (inactive)	-0.288 (inactive)
CN1C2C=C(CCCO)C(C3C(=O)N(C(N)=O)C(=O)C32)C1c1cccs1 (stereo not given)	0.0931 (inactive)	-0.301	-0.29	-8.5 (active)	-0.443 (inactive)	0.133 (inactive)
NC(=O)N1C(=O)C2C(C1=O)C1C=C(c3ccc(CO)cc3)C2C(C2CC2)N1Cc1sc2ccccc2c1Cl (stereo not given)	0.703 (inactive)	0.726	-2.1	-2.31 (inactive)	-0.0244 (inactive)	-0.0866 (inactive)
COC(=O)[C@@]1(Cc2ccc(OC)cc2)[C@H]2c3cc(C(=O)N4CCCC4)n(CCc4cc5ccccc5[nH]4)c3C[C@H]2CN1C(=O)c1ccccc1	1.64 (inactive)	0.685	-1.66	-1.91 (inactive)	-0.203 (inactive)	-0.0973 (inactive)
COC(=O)[C@@]1(Cc2ccc(OC)cc2)[C@H]2c3cc(C(=O)N(C)C)n(Cc4ccccc4)c3C[C@H]2CN1C(=O)c1ccccc1	0.0961 (inactive)	-0.248	-0.921	-0.853 (inactive)	-0.342 (inactive)	-0.687 (inactive)
Cc1ccc(S[C@]2(C(=O)NCC(F)(F)F)CC(=O)N(Cc3ccccc3)[C@@H]2c2ccc(CO)cc2)cc1	1.02 (inactive)	0.5	-1.57	-3.77 (inactive)	-0.336 (inactive)	-0.603 (inactive)
